Experimental data reported in the supplement of paper PMC6555819.

How the values were obtained:
Assay in all cases: PBM binding z-score (relative to random genomic background probes); higher = stronger binding; sequences stand for … in GC…GCGATTGACAGCGTAGAATGAAGG
[1] = system: RARb homodimer (NR concentration 270 nM)
How it was run: (§1)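 The probes on custom Agilent 4×180K protein-binding microarrays were double-stranded, with 34-nt variable regions bearing direct-repeat seeds, single-nucleotide variants, half-site ablations and random human genomic background sequences. Incubation lasted 1 h with ligand-free nuclear receptor dimers in PBS pH 7.4, 2% milk, 0.02% Triton X-100, 1 mM DTT, 0.2 mg/mL BSA and 0.4 mg/ml salmon testes DNA. Antibodies against each partner (one per run) detected bound dimers, and fluorescence scans were regression-normalized. Binding z-scores take the random background probes as reference.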

[2] = system: RARg:RXRa (NR concentration 270 nM, RXRa partner concentration 90 nM)
How it was run: as §1

[3] = system: RARg homodimer (NR concentration 270 nM)
How it was run: as §1

[4] = system: RXRa DBDmut IVT, anti-RXR (DBD mutation: RXRa K156A/R161A, NR concentration 90 nM)
How it was run: as §1

[5] = system: RXRa homodimer (NR concentration 180 nM)
How it was run: as §1

[6] = system: THRa:RXRa (NR concentration 90 nM, RXRa partner concentration 90 nM)
How it was run: as §1

[7] = system: THRa homodimer (NR concentration 90 nM)
How it was run: as §1

[8] = system: VDR homodimer (NR concentration 270 nM)
How it was run: as §1

| Sequence | PBM binding z-score [1] | PBM binding z-score [2] | PBM binding z-score [3] | PBM binding z-score [4] | PBM binding z-score [5] | PBM binding z-score [6] | PBM binding z-score [7] | PBM binding z-score [8] |
| --- | --- | --- | --- | --- | --- | --- | --- | --- |
| CGAACGAGGGCATGAGTTGACAGCAAATGCCGAT | 0.912 | 1.52 | 1.6 | 2.28 | 0.957 | 1.45 | -0.266 | 1.65 |
| CCTACTGGGCCATCGGGTCATTGATATCAACGTT | 2.25 | 2.25 | 1.72 | -0.759 | 1.89 | 2.86 | 1.94 | 1.68 |
| AGAACGACGGCACGCTGAGTTGATAGCAGAGTAG | -0.983 | -0.171 | -0.213 | -0.569 | -0.1 | -0.601 | -1.14 | -0.198 |
| CGTCCAAGGTCGTAGGAGGTCAGTGAAGACAGAT | 4.07 | 4.63 | 4.14 | 2.43 | 4.36 | 4.89 | 1.61 | 2.85 |
| TCTATTAGTTGAAGGTCAACCGACGAGTCCGTTT | 4.21 | 4.22 | 4.39 | 2.25 | 4.15 | 3.13 | 1.93 | 3.45 |
| CCGACTGGGGCAGAAAGGTTTCCATACCATCCGG | 0.129 | -0.218 | 0.0471 | -0.768 | -0.284 | -1.38 | -0.951 | -0.664 |
| CCTAGCAGGCCAATCTGGGTCATTCAAGGCTTGA | 2.03 | 0.777 | 0.991 | 0.224 | 0.619 | 3.73 | 0.0402 | 0.585 |
| CCTCGGAGGACAGAAGGTCAGAGCCGTCCGCTTT | 3.64 | 3.4 | 3.1 | 0.361 | 2 | 2.33 | 0.0553 | -0.0393 |
| CCAGACGGGTGAGAAGGTAACTCAGCCTCGATTA | -0.188 | 0.0516 | 0.0574 | -0.845 | 0.0255 | -0.158 | -0.508 | -0.29 |
| AGAATGAGGTTATTAAGATCAGGGCATTGCGGTC | 1.67 | 1.47 | 1.12 | 2.13 | 2.02 | 2.61 | 1.18 | 1.74 |
| TCTCGGAGGACACCAAGGTCAGAGCTTTCCAGAG | 3.68 | 2.96 | 3.73 | 0.966 | 1.75 | 3.13 | 2.38 | 2.31 |
| CCTAGCAGGCCAATTTGGGTCACTCAAGGCTTGA | 2.08 | 0.9 | 1.21 | 0.0247 | 0.826 | 3.86 | 0.606 | -0.23 |
| TCTTGTAGATCAGCAGATTAAGAAAGCTGGCCAA | -0.767 | -0.275 | -0.543 | 0.615 | -0.121 | -0.329 | -0.892 | -0.178 |
| TGAATGAGGTTAAAGATCGGGGAACGTGGCGTCG | 0.987 | 2.41 | 1.24 | 1.35 | 3.31 | 2.55 | 0.447 | 0.818 |
| CCGACTGGGACATAAGGTTACCATAAGCCAGCCC | 1.42 | 0.813 | 0.738 | -0.237 | 1.01 | 2.26 | 1.7 | -0.0177 |
| TCTAGTCGGTCACGGAGGTCACACACGACGGGTA | 5.2 | 5.84 | 6.47 | 1.15 | 5.17 | 3.94 | 2.48 | 3.72 |
| AGATTGAGGTTAAGATCAGGGAAACAGAATACAT | 1.42 | 2.1 | 1.78 | 1.36 | 2.48 | 2.7 | 1.12 | 0.928 |
| TCTTGTAGATCGGCAGGTTAAGAAAGCTGGCCAA | 0.124 | -0.0429 | -0.399 | 0.729 | 0.269 | 0.308 | -0.309 | -0.0576 |
| AGAACTAGGGCAATGAGTTGATAGCACGGGTGGC | 0.411 | 0.47 | 0.889 | 0.324 | 0.422 | 0.157 | -0.177 | 1.02 |
| ATATGTAGGTTAGCCGGGGTCATTCAGACTAGGC | 4.07 | 4.69 | 3.57 | 2.39 | 6.32 | 5.21 | 2.99 | 5.54 |
| TCTTGTAGATCAAAGGTAAAGAAAGCCGAAGCCT | -0.121 | 0.243 | -0.165 | 0.56 | 0.881 | 0.386 | -0.548 | -0.117 |
| GCGACTGGGGCATCAGTAGGTTACCATAACTTAA | 0.91 | 0.793 | 0.519 | 0.0645 | 0.498 | 0.632 | -0.249 | -0.583 |
| GCGACTGGGGCATCAGCAAGTTACCATAACTTAA | -0.0103 | 0.142 | 0.0409 | -0.018 | 0.208 | -0.53 | -0.605 | -0.296 |
| CCTTACGGGACACTCCAGGTTATAGCATCGGAGT | 0.585 | 0.478 | 0.691 | 0.129 | 0.276 | 1.84 | 0.457 | 0.239 |
| CCTACTGGGCCAAAAAGGTCATTGTTGCCGATAA | 4.29 | 4.28 | 3.91 | 0.617 | 4.21 | 2.92 | 0.342 | 2.3 |
| GTACCACGGTGAATAGGTCGTTGATGAGTAGGCG | 0.859 | 0.755 | 0.261 | -0.3 | 0.707 | 0.209 | -0.565 | 0.098 |

| Sequence | PBM binding z-score [1] | PBM binding z-score [2] | PBM binding z-score [3] | PBM binding z-score [4] | PBM binding z-score [5] | PBM binding z-score [6] | PBM binding z-score [7] | PBM binding z-score [8] |
| --- | --- | --- | --- | --- | --- | --- | --- | --- |
| TTACCAAGGTGAGCAGAGGTCGTTGATCCAACTC | 2.31 | 1.68 | 1.26 | -0.0246 | 2.03 | 3.54 | 0.587 | 1.28 |
| CATACGGGGTCAGCTAGGCCAGAGTAGGGACGGC | 4 | 6.37 | 6.46 | 3.01 | 7.61 | 3.98 | 1.61 | 3.27 |
| CAAACTAGCTCAAAGGTCAAAGTCGAGCCAACCA | 4.79 | 6.22 | 5.63 | 1.66 | 7.07 | 3.53 | 0.75 | 2.62 |
| AACTCTAGGTAACCAAGTTCAGTGAATGCCGAAC | 0.982 | 0.219 | 0.32 | 0.853 | 0.269 | 1.34 | 0.572 | 2.11 |
| ACTATTTGTTGACTTAGGGCAACCGATACGACGC | 1.01 | 0.754 | 1.08 | 0.742 | 0.588 | 1.12 | 0.816 | 0.486 |
| TGTCAAAGTTCAAAGGCAACGTAAGTATCCACAC | 3.66 | 5.59 | 5.84 | 4.29 | 5.06 | 2.12 | -0.708 | 4.02 |
| CAGACTAGGTCACAGAGGTCAAAGTCCGTGCGTA | 5.42 | 7.17 | 7.46 | 3.41 | 7.88 | 4.6 | 2.91 | 7.08 |
| GCTGGTAGGTCAGGTTGGTCAGCTAACGGGTACG | 2.87 | 2.48 | 3.76 | 0.0797 | 1.23 | 1.12 | 0.417 | 0.965 |
| CCTACTGGGCCAAAGGTCATTTATTCCAATGCTC | 4.42 | 5.3 | 4.03 | 1.55 | 6.1 | 3.27 | 0.735 | 3.04 |
| TCATATAGGTAAATGGTAGGTGAAAGTCCGATCT | 0.917 | 0.69 | 0.384 | 1.84 | 0.945 | 0.858 | 0.785 | 1.1 |
| CCTAGCAGGCCAGGGTCACTGAAGCATTTCGCTT | 2.95 | 3.32 | 2.91 | 0.172 | 3.86 | 3.07 | 1.02 | 1.19 |
| ACTATTAGTTGAGTCGAGGGCAACCGATAGGTTG | 1.2 | 0.788 | 0.802 | 0.52 | 0.607 | 2.3 | 0.603 | 1.05 |
| GCAGACAGGTGAGACGCAGGTAACTCAGGGTGGC | -0.0826 | 0.237 | 0.034 | -0.867 | 0.28 | 0.763 | -0.588 | -0.464 |
| TCTAGTAGATCAGCAGGTTAAGAAAGCTGGCCAA | -0.0798 | -0.00824 | -0.453 | 0.645 | 0.438 | 0.0763 | -1.15 | -0.213 |
| GCTTGTAGCTCAAGGTTAAGAAAGACTAAGCTAA | -0.0742 | 0.0545 | -0.162 | -0.204 | 0.541 | 0.986 | -0.586 | -0.603 |
| TCGAGTAGGCTAGGGGCATTCAGAATGGCGTCGA | -0.0899 | -0.329 | -0.498 | -0.0684 | 0.0581 | 0.177 | -0.929 | -0.279 |
| CAAACTAGGTCACGAAAGATCAAAGTCGAATGAC | 3.2 | 4.8 | 5.53 | 1.99 | 4.09 | 3.49 | 1.43 | 0.583 |
| ATTGAAAGGTCGACGAGGTGAGTATACACCGTTT | 3.13 | 4.19 | 4.05 | 1.2 | 4.31 | 3.89 | 1.14 | 1.58 |
| TCAGACATGTGAAGGTAACTCAGGTACGCAGTCG | -0.326 | 0.309 | 0.138 | 1.17 | 0.749 | 0.981 | -0.032 | -0.167 |
| CCTGCTAGGTCATGGTCAGCTCATCTACAGTATG | 3.46 | 3.88 | 4.57 | 1.95 | 2.65 | 3.24 | 1.26 | 0.458 |
| ATATGTAGGTTAAGGGTAATTCAGGTTGGTTCGC | 1.56 | 1.13 | 1.08 | 0.754 | 1.64 | 2.43 | 1.45 | 1.89 |
| ACTCGTAGGACAAAGGTCAGAGCTACGCCAGTGA | 4.29 | 5.58 | 4.82 | 1.14 | 5.3 | 2.92 | 0.244 | 0.657 |
| TCTCGGAGTACACGAAGGTCAGAGCTTTCCAGAG | 3.09 | 2.44 | 2.29 | 1.01 | 1.77 | 1.58 | -0.377 | 2.03 |
| GGAACGAGGGCAAAATTGATAGCATCTGTCGACG | 0.53 | 0.822 | 1.08 | 2.03 | 0.69 | 0.648 | -0.431 | 0.356 |
| AGAACGAGGGCATTGAGTTGATAGCACGGGTGGC | 1.01 | 1.11 | 1.39 | 3.13 | 1.04 | 1.14 | -0.127 | 5.15 |
| TCTATTAGTTGATAAGGGCAACCGAAACAGCGGA | 1.39 | 0.857 | 0.844 | 1.2 | 0.562 | 1.4 | 0.878 | 0.573 |
